Laboratory results from PubChem BioAssay (NCATS).
Records with an inconclusive call do not appear. The source made the active and inactive calls. Calls follow the shape of the dose curve; as a rule, active = well fitted cell-killing curve with a large enough effect; inconclusive = small, poorly fitted or top-dose-only effect, or effect the other way; inactive = flat fitted curve, though single readings scatter.

Columns and labels:
Experiment in all cases: Primary qHTS to identify gynecologic anti-cancer compounds using libraries of approved drugs and bioactive compounds (AID 1345084); also: nearly all actives have a fitted effect of over 55% in size
CAOV3 = conditions: Gynecologic cancer cell panel viability, ATPlite luminescence, 48 h; series mostly up to 57.5 µM
Procedure, shortened: (§1)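 Cytotoxicity screen measuring ATP content by luciferase luminescence. Each compound is applied at five concentrations for 48 h at 37 C with 5% CO2.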

CASKI = conditions: Gynecologic cancer cell panel viability, ATPlite luminescence, 48 h; series mostly up to 57.5 µM
Procedure, shortened: as §1

Es-2 = conditions: Gynecologic cancer cell panel viability, ATPlite luminescence, 48 h; series mostly up to 57.5 µM
Procedure, shortened: as §1

HeLa = conditions: Gynecologic cancer cell panel viability, ATPlite luminescence, 48 h; series mostly up to 57.5 µM
Procedure, shortened: as §1

Hek293T = conditions: Gynecologic cancer cell panel viability, ATPlite luminescence, 48 h, control line for the selectivity index; series mostly up to 57.5 µM
Procedure, shortened: as §1

JEG-3 = conditions: Gynecologic cancer cell panel viability, ATPlite luminescence, 48 h; series mostly up to 57.5 µM
Procedure, shortened: as §1

OV90 = conditions: Gynecologic cancer cell panel viability, ATPlite luminescence, 48 h; series mostly up to 57.5 µM
Procedure, shortened: as §1

PA-1 = conditions: Gynecologic cancer cell panel viability, ATPlite luminescence, 48 h; series mostly up to 57.5 µM
Procedure, shortened: as §1

SKOV3 = conditions: Gynecologic cancer cell panel viability, ATPlite luminescence, 48 h; series mostly up to 57.5 µM
Procedure, shortened: as §1

Tov-21-G = conditions: Gynecologic cancer cell panel viability, ATPlite luminescence, 48 h; series mostly up to 57.5 µM
Procedure, shortened: as §1

Tov112D = conditions: Gynecologic cancer cell panel viability, ATPlite luminescence, 48 h; series mostly up to 57.5 µM
Procedure, shortened: as §1
% is scaled to controls: 0 for no effect and ±100 for the full control effect.

Cc1c(-c2ccnn2C)cc(C(=O)NCc2ccc(S(C)(=O)=O)cn2)c(=O)n1-c1cccc(C(F)(F)F)c1
inactive: Potency (CAOV3) | Potency (CASKI) | Potency (Es-2) | Potency (HeLa) | Potency (Hek293T) | Potency (JEG-3) | Potency (OV90) | Potency (PA-1) | Potency (SKOV3) | Potency (Tov-21-G) | Potency (Tov112D)

CC(CCC1C(C(=O)O)=CC(=O)CC1(C)C)O[C@@H]1O[C@H](CO)[C@@H](O)[C@H](O)[C@H]1O (stereo not given in full)
inactive: Potency (CAOV3) | Potency (CASKI) | Potency (Es-2) | Potency (HeLa) | Potency (Hek293T) | Potency (JEG-3) | Potency (OV90) | Potency (PA-1) | Potency (SKOV3) | Potency (Tov-21-G) | Potency (Tov112D)

CC1CCC2C(C(=O)O)=CC3C(O)C(C)(C)CC123 (stereo not given)
inactive: Potency (CAOV3) | Potency (CASKI) | Potency (Es-2) | Potency (HeLa) | Potency (Hek293T) | Potency (JEG-3) | Potency (OV90) | Potency (PA-1) | Potency (SKOV3) | Potency (Tov-21-G) | Potency (Tov112D)

CC1(C)C(=O)N2c3ccccc3[C@]3(CC(n4cnc5ccccc5c4=O)C(=O)O3)[C@H]2N1O (stereo not given in full)
inactive: Potency (CAOV3) | Potency (CASKI) | Potency (Es-2) | Potency (HeLa) | Potency (Hek293T) | Potency (JEG-3) | Potency (OV90) | Potency (PA-1) | Potency (SKOV3) | Potency (Tov-21-G) | Potency (Tov112D)

C=C1CCC2(OC1)OC1CC3C4CC=C5CC(O)CC(O[C@@H]6OC[C@@H](O)[C@H](O)[C@H]6O)C5(C)C4CCC3(C)C1(O)C2C (stereo not given in full)
inactive: Potency (CAOV3) | Potency (CASKI) | Potency (Es-2) | Potency (HeLa) | Potency (Hek293T) | Potency (JEG-3) | Potency (OV90) | Potency (PA-1) | Potency (SKOV3) | Potency (Tov-21-G) | Potency (Tov112D)

C/C(=C/CCC(CO)C1CCC2(C)C3CCC4C(C)(C)C(OC5OC(CO)C(O)C(O)C5O)CC(O)C45CC35CCC12C)COC1OC(CO)C(O)C(O)C1O (stereo not given)
inactive: Potency (CAOV3) | Potency (CASKI) | Potency (Es-2) | Potency (HeLa) | Potency (Hek293T) | Potency (JEG-3) | Potency (OV90) | Potency (PA-1) | Potency (SKOV3) | Potency (Tov-21-G) | Potency (Tov112D)

CC(C)[C@@H](C)/C=C/[C@@H](C)[C@H]1CC[C@H]2C3=CC=C4C[C@@H](O)CC[C@]4(C)[C@H]3CC[C@]12C
inactive: Potency (CAOV3) | Potency (CASKI) | Potency (Es-2) | Potency (HeLa) | Potency (Hek293T) | Potency (JEG-3) | Potency (OV90) | Potency (PA-1) | Potency (SKOV3) | Potency (Tov-21-G) | Potency (Tov112D)

CCCC(N[C@@H](C)C(=O)N1[C@H](C(=O)O)C[C@@H]2CCCC[C@@H]21)C(=O)OCC (stereo not given in full)
inactive: Potency (CAOV3) | Potency (CASKI) | Potency (Es-2) | Potency (HeLa) | Potency (Hek293T) | Potency (JEG-3) | Potency (OV90) | Potency (PA-1) | Potency (SKOV3) | Potency (Tov-21-G) | Potency (Tov112D)

O=C(O)c1cc(O)c2cccc(O)c2c1O[C@@H]1O[C@H](CO)[C@@H](O)[C@H](O)[C@H]1O
inactive: Potency (CAOV3) | Potency (CASKI) | Potency (Es-2) | Potency (HeLa) | Potency (Hek293T) | Potency (JEG-3) | Potency (OV90) | Potency (PA-1) | Potency (SKOV3) | Potency (Tov-21-G) | Potency (Tov112D)

CC1=C2CC3OC3(C)CCC3OC3(C)CC2OC1=O (stereo not given)
inactive: Potency (CAOV3) | Potency (CASKI) | Potency (Es-2) | Potency (HeLa) | Potency (Hek293T) | Potency (JEG-3) | Potency (OV90) | Potency (PA-1) | Potency (SKOV3) | Potency (Tov-21-G) | Potency (Tov112D)

O=C(CCO[C@@H]1O[C@H](CO)[C@@H](O)[C@H](O)[C@H]1O)c1ccc(O)cc1
inactive: Potency (CAOV3) | Potency (CASKI) | Potency (Es-2) | Potency (HeLa) | Potency (Hek293T) | Potency (JEG-3) | Potency (OV90) | Potency (PA-1) | Potency (SKOV3) | Potency (Tov-21-G) | Potency (Tov112D)

CC1(C)CC2C3=CCC4C5(C)CCC(OC6OC(C(=O)O)C(O)C(O)C6OC6OC(CO)C(O)C(O)C6OC6OC(CO)C(O)C(O)C6O)C(C)(CO)C5CCC4(C)C3(C)CCC2(C)C(OC2OCC(O)C(OC3OC(CO)C(O)C(O)C3O)C2O)C1O (stereo not given)
inactive: activity change, negative = cytotoxicity (CAOV3) 13.1% [at 6.55 µM] | activity change, negative = cytotoxicity (CASKI) 6.12% [at 6.55 µM] | activity change, negative = cytotoxicity (Es-2) 1.46% [at 6.55 µM] | activity change, negative = cytotoxicity (HeLa) -0.393% [at 6.55 µM] | activity change, negative = cytotoxicity (Hek293T) 8.01% [at 6.55 µM] | activity change, negative = cytotoxicity (JEG-3) 6.32% [at 6.55 µM] | activity change, negative = cytotoxicity (OV90) -9.75% [at 6.55 µM] | activity change, negative = cytotoxicity (PA-1) 5.88% [at 6.55 µM] | activity change, negative = cytotoxicity (SKOV3) 16.1% [at 6.55 µM] | activity change, negative = cytotoxicity (Tov-21-G) -0.438% [at 6.55 µM] | activity change, negative = cytotoxicity (Tov112D) 1.06% [at 6.55 µM]

CCS(=O)(=O)N1CCC([C@@H](C)n2c(C)c(C(=O)NCc3c(OC)cc(C)[nH]c3=O)c3ccccc32)CC1
inactive: Potency (CAOV3) | Potency (CASKI) | Potency (Es-2) | Potency (HeLa) | Potency (Hek293T) | Potency (JEG-3) | Potency (OV90) | Potency (PA-1) | Potency (SKOV3) | Potency (Tov-21-G) | Potency (Tov112D)

CC(=O)OCCC(C)CCC1C(C)(O)CCC2C(C)(C)CCCC21C (stereo not given)
inactive: Potency (CAOV3) | Potency (CASKI) | Potency (Es-2) | Potency (HeLa) | Potency (Hek293T) | Potency (JEG-3) | Potency (OV90) | Potency (PA-1) | Potency (SKOV3) | Potency (Tov-21-G) | Potency (Tov112D)

C=CC1C(O[C@@H]2O[C@H](CO)[C@@H](O)[C@H](O)[C@H]2O)OC=C(C(=O)OC)C1Cc1nccc2c1[nH]c1ccccc12 (stereo not given in full)
inactive: Potency (CAOV3) | Potency (CASKI) | Potency (Es-2) | Potency (HeLa) | Potency (Hek293T) | Potency (JEG-3) | Potency (OV90) | Potency (PA-1) | Potency (SKOV3) | Potency (Tov-21-G) | Potency (Tov112D)
